Activity calls are given as the source filed them.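 How the source made its calls, unless noted: active means fluorescence slope after compound addition differing from the mean of all screened samples at 99.7% confidence, in either direction; inactive means the rest.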
Assays:
[1] = inhibitors of TNFa-induced NFkB p65 translocation, primary screen, imaging, HUVEC, MLSMR starter and 10KST1 sets (AID 438;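 active means inhibition above 20% together with a positive visual image hit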;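 further: compound added about 3h40 before a 20 min TNFalpha stimulation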;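 on inhibition: signal is the nuclear over cytoplasmic p65 intensity ratio per well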); settings: HUVEC TNFa-induced p65 nuclear translocation; cell count: measured here: nuclei count (cytotoxicity indicator), at 2.08 µM; inhibition: at 2 µM, stronger effect = higher value, 0% TNFa-plus-vehicle, 100% no-TNFa wells
[2] = reduction of polyQ htt aggregates in cells – imaging, exon1htt(103Q)mCFP cells, high-content imaging, primary screen (AID 483;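 active means visual image review flags a hit and inhibition of aggregation exceeds 20%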;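 further: compound exposure lasted 3 days before fixation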;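 on nuclei count: percent of the per-plate median nuclei count of sample wells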); settings: exon1htt(103Q)mCFP cell line, aggregate imaging, at 2 µM; inhibition of aggregation: stronger effect = higher value; nuclei count: measured here: cell count, toxicity
[3] = endothelial E-selectin expression blockers – imaging, HUVEC, immunofluorescence, MLSMR starter and 10KST1 sets, primary screen (AID 487;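 active means visually confirmed hit in the image check and inhibition above 20%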;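 on inhibition: signal is fraction of cell area covered by stained E-selectin grains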;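 on nuclei count: 100% = median nuclei count of all wells on the same plate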); settings: HUVEC TNFalpha-induced E-selectin immunofluorescence imaging, at 2 µM; inhibition: stronger effect = higher value; nuclei count: measured here: cell number, toxicity
[4] = biological target: Voltage-gated potassium channel subunit beta-2 (Rattus norvegicus) (UniProt P62483); test: inhibitors of rat Kvbeta2 reductase activity – biochemical, NADPH fluorescence, primary screen (AID 622;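 active means fluorescence slope higher than the sample average by over 3 SD, cut at about -0.22 in these data, passing the limit was not always enough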;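 further: slope of raw intensity against log time taken from 70 to 1610 s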); settings: recombinant KvBeta, 4-cyanobenzaldehyde reduction, at 10 µM, stronger effect = higher value
[5] = biological target: Voltage-gated potassium channel subunit beta-2 (Rattus norvegicus) (UniProt P62483); test: enhancers of rat Kvbeta2 NADPH turnover – biochemical, NADPH fluorescence, primary screen (AID 623;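 active means NADPH fluorescence slope more negative than the mean of all samples by about 3 SD, 99.7% confidence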;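 further: fluorescence intensity change per second fitted from 20 to 320 s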); settings: Recombinant KvBeta, NADPH fluorescence decrease slope, 10 min; at 10 µM; stronger effect = lower value
[6] = biological target: Alpha-2C adrenergic receptor (Homo sapiens) (UniProt P18825); test: compounds altering alpha2C-coupled GIRK flux – cell-based, HEK293 alpha2C/GIRK1/2, thallium flux, primary screen (AID 624); settings: thallium flux BTC fluorescence, at 10 µM, actives lie on both sides;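 further: slope of fluorescence ratio to pre-addition baseline per second over 15 to 24 s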
[7] = blockers of RIG-like receptor reporter activation – cell-based, Sendai virus stimulus, luciferase, 10K MLSCN set, TLR/RLR signaling modifier project, primary screen (AID 602276;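 active means inhibition at or above 50% at 10 µM; inactive means inhibition below 50%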;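 further: firefly luciferase from ISG56 promoter only with Renilla not read in this screen; 0% = Sendai virus plus DMSO and 100% = medium plus DMSO without virus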); settings: HEK293 RL24 IRF3 luciferase reporter, at 10 µM, stronger effect = higher value
[8] = TLR3 IRF3 reporter activation blockers – cell-based, poly I:C stimulus, luciferase, 10K MLSCN set, primary screen (AID 602277;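 active means inhibition of the reporter signal at or above 50%; inactive means inhibition below 50%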); settings: HEK293-TLR3 RL24 IRF3 luciferase reporter, at 10 µM, stronger effect = higher value

Voltage-gated potassium channel subunit beta-2 (Rattus norvegicus), sequence (P62483 whole entry, looked up): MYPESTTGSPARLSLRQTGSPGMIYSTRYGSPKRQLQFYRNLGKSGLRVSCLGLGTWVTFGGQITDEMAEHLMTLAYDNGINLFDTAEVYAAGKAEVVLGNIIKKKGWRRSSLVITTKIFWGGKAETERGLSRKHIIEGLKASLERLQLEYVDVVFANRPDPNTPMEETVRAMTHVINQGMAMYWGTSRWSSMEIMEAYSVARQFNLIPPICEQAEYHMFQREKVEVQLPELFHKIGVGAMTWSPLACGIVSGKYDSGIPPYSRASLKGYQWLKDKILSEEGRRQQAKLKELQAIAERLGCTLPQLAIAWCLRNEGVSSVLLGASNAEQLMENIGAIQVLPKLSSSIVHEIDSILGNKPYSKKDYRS
Alpha-2C adrenergic receptor (Homo sapiens), sequence (P18825 whole entry, looked up): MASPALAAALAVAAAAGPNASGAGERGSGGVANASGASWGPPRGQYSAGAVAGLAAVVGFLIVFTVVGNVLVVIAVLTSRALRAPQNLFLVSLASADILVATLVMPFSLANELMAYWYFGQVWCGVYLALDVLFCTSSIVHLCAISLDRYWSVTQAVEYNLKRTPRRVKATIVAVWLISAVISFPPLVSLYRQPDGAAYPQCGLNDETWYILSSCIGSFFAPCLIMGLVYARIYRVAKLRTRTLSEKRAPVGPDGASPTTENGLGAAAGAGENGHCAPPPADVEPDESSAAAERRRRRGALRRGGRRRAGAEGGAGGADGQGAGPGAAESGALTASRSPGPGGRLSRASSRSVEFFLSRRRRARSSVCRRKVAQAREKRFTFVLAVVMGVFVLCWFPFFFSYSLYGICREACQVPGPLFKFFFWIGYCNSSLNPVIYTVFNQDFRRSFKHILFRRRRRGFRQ

| Structure (SMILES) | cell count [1] | inhibition [1] | inhibition of aggregation [2] | nuclei count [2] | inhibition [3] | nuclei count [3] | fluorescence slope [4] | NADPH fluorescence slope [5] | slope [6] | inhibition [7] | inhibition [8] |
| --- | --- | --- | --- | --- | --- | --- | --- | --- | --- | --- | --- |
| CC(C)(C)Nc1nc(NC(C)(C)C)nc(-n2ccnc2)n1 | 194 | -0.8% (inactive) | -0.1% (inactive) | 81.5% | 2.8% (inactive) | 91.6% | -0.443 (inactive) | 1.8e-05 (inactive) | 0.00537 (inactive) | 14.6% (inactive) | 29% (inactive) |
| CCn1c(C(=O)N2CCCC(C(=O)NCCCc3ccccc3)C2)cc2sccc21 (centres undefined) | 618 | -12% (inactive) | 40.9% (active) | 123% | -19.4% (inactive) | 104% | -0.583 (inactive) | -1.2e-05 (inactive) | 0.00576 (inactive) | -0.231% (inactive) | -1.26% (inactive) |
| CCc1nnc(NC(=O)NCN2C(=O)C3C4C=CC(C4)C3C2=O)s1 (centres undefined) | 303 | 4.3% (inactive) | 3.2% (inactive) | 92.9% | -28.4% (inactive) | 96.4% | -0.458 (inactive) | -0.000309 (inactive) | 0.00673 (inactive) | 7.26% (inactive) | 12.4% (inactive) |
| O=c1[nH]cnc2c1C1(CCCC1)Cc1ccccc1-2 | 381 | -10.6% (inactive) | 19.5% (inactive) | 87% | -22.8% (inactive) | 110% | -0.274 (inactive) | -1.9e-05 (inactive) | 0.00586 (inactive) | 9.37% (inactive) | 35.4% (inactive) |
| CC(=O)N(C(C)=O)c1ncc2c([nH]c3ccccc32)c1C#N | 320 | 2.1% (inactive) | -79% (inactive) | 2.8% | 0.9% (inactive) | 117% | -0.406 (inactive) | -2.2e-05 (inactive) | 0.00457 (inactive) | 11.7% (inactive) | 15.6% (inactive) |
| CCCc1ccc(S(=O)(=O)NCCc2ccncc2)cc1 | 352 | -15.7% (inactive) | -25.5% (inactive) | 109% | -94.2% (inactive) | 121% | -0.585 (inactive) | -2.4e-05 (inactive) | 0.00524 (inactive) | -3.61% (inactive) | -11.2% (inactive) |
| CCOC(=O)c1sc(NC(=O)CSc2n[nH]c(-c3ccccc3)n2)c(C#N)c1C | 634 | -4.4% (inactive) | -7.1% (inactive) | 94% | 106% (active) | 122% | -0.393 (inactive) | 2.8e-05 (inactive) | 0.00567 (inactive) | 7.86% (inactive) | -25.2% (inactive) |
| CCOC(=O)C1=C(C)N(C)C(=O)NC1c1ccccc1OC (centres undefined) | 692 | -11.4% (inactive) | -20.9% (inactive) | 92.6% | 50.2% (inactive) | 93.2% | -0.4 (inactive) | -1.2e-05 (inactive) | 0.00553 (inactive) | 16.2% (inactive) | 33.7% (inactive) |
| NC(=O)COC(=O)c1ccc(S(=O)(=O)N2CCCCCC2)cc1 | 449 | -7.8% (inactive) | 6.3% (inactive) | 104% | -17.6% (inactive) | 116% | -0.348 (inactive) | -6.2e-05 (inactive) | 0.00701 (inactive) | 11% (inactive) | 14% (inactive) |
| CC(NC(=O)Nc1ccccc1)C(c1cccs1)N1CCOCC1 (centres undefined) | 606 | -0.5% (inactive) | -6.2% (inactive) | 97.6% | -2.9% (inactive) | 111% | -0.6 (inactive) | -9.3e-06 (inactive) | 0.00654 (inactive) | 1.55% (inactive) | 31% (inactive) |
| Cc1ccn2cc(CCNC(=O)CC(C)(C)C)nc2c1 | 316 | 6.4% (inactive) | -9.1% (inactive) | 95.6% | -3.4% (inactive) | 104% | -0.307 (inactive) | -5.9e-05 (inactive) | 0.00588 (inactive) | 3.87% (inactive) | 5.08% (inactive) |
| COc1ccccc1N1C(=O)CCC1(C#N)c1ccccc1 (centres undefined) | 567 | 6.9% (inactive) | -0.9% (inactive) | 87.7% | -30.3% (inactive) | 72.2% | -0.62 (inactive) | 6e-06 (inactive) | 0.0062 (inactive) | -5.14% (inactive) | 9.48% (inactive) |
| CCOC(=O)C1=C(C)Nc2nnnn2C1c1c[nH]c2ccccc12 (centres undefined) | 498 | 0.6% (inactive) | 1.4% (inactive) | 47.3% | -59.7% (inactive) | 101% | -0.612 (inactive) | -1.2e-05 (inactive) | 0.00469 (inactive) | 7.12% (inactive) | 8.76% (inactive) |
| Cc1cccc(-c2cc3nc4c(c(N5CCOCC5)n3n2)CCCC4)c1 | 621 | -7.5% (inactive) | 1.5% (inactive) | 107% | -74.2% (inactive) | 101% | -0.399 (inactive) | 1e-05 (inactive) | 0.00597 (inactive) | -9.84% (inactive) | 33.5% (inactive) |
